In this test the target is T1, NKX2-6 (Homo sapiens, UniProt A6NCS4 118-204, R150C).
T1 sequence: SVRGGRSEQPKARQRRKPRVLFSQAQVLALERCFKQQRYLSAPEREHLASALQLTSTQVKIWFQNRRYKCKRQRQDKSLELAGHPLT
Briefly: PBM; 200 nM protein, PBS. The settings on record: dsDNA, one strand shown.
In the case of AGCCCCTG, the binding signal was 9.59 upbm affinity estimate (log intensity, higher = more binding, comparable within an allelic series).
As for ATACTTTG, the figure is 10.7 upbm affinity estimate (log intensity, higher = more binding, comparable within an allelic series); as for GACGCCCC, 9.56 upbm affinity estimate (log intensity, higher = more binding, comparable within an allelic series).
Take CCCCGTTC: the binding signal was 9.42 upbm affinity estimate (log intensity, higher = more binding, comparable within an allelic series).
In the case of CAAAGTGC, the binding signal was 11 upbm affinity estimate (log intensity, higher = more binding, comparable within an allelic series).
As for CCGTAGCG, the binding signal is 9.34 upbm affinity estimate (log intensity, higher = more binding, comparable within an allelic series).
As to CCCGCCAG, the binding signal was 9.62 upbm affinity estimate (log intensity, higher = more binding, comparable within an allelic series).
For CACAGGCG, the binding signal was 9.43 upbm affinity estimate (log intensity, higher = more binding, comparable within an allelic series).
Turning to CGCCTACA, the binding signal is 9.72 upbm affinity estimate (log intensity, higher = more binding, comparable within an allelic series).
For CGCTCACC, the binding signal is 9.46 upbm affinity estimate (log intensity, higher = more binding, comparable within an allelic series).
As for GATCCGAC, the figure is 9.56 upbm affinity estimate (log intensity, higher = more binding, comparable within an allelic series); as for AAGCCCCC, 9.33 upbm affinity estimate (log intensity, higher = more binding, comparable within an allelic series); as for GGGGAACC, 9.63 upbm affinity estimate (log intensity, higher = more binding, comparable within an allelic series).
Turning to CCCAGGGG, the binding signal was 9.24 upbm affinity estimate (log intensity, higher = more binding, comparable within an allelic series).
As for ACCGTGGA, the figure is 9.56 upbm affinity estimate (log intensity, higher = more binding, comparable within an allelic series); as for ACCGACGC, 9.5 upbm affinity estimate (log intensity, higher = more binding, comparable within an allelic series).
On to CCCGCAGC, for which the binding signal is 9.3 upbm affinity estimate (log intensity, higher = more binding, comparable within an allelic series).
Regarding CGCCCGTC, the binding signal was 9.36 upbm affinity estimate (log intensity, higher = more binding, comparable within an allelic series).
As for CAGCCCTG, the figure is 9.44 upbm affinity estimate (log intensity, higher = more binding, comparable within an allelic series); as for CACTCGTC, 10.8 upbm affinity estimate (log intensity, higher = more binding, comparable within an allelic series).
To TACAAGTA belongs 11.3 upbm affinity estimate (log intensity, higher = more binding, comparable within an allelic series); to CGGGCGGA, 9.09 upbm affinity estimate (log intensity, higher = more binding, comparable within an allelic series).
As to CTACTTTA, the binding signal is 11 upbm affinity estimate (log intensity, higher = more binding, comparable within an allelic series).
For GCAGCACC, the binding signal is 9.59 upbm affinity estimate (log intensity, higher = more binding, comparable within an allelic series).
To CATGCCGG belongs 9.42 upbm affinity estimate (log intensity, higher = more binding, comparable within an allelic series); to CACTTCCA, 11 upbm affinity estimate (log intensity, higher = more binding, comparable within an allelic series).
For AGGCAGTC, the binding signal is 9.73 upbm affinity estimate (log intensity, higher = more binding, comparable within an allelic series).
For the sequence AAAGTGAG, the binding signal was 10.8 upbm affinity estimate (log intensity, higher = more binding, comparable within an allelic series).
Regarding ATACTTGG, the binding signal was 10.8 upbm affinity estimate (log intensity, higher = more binding, comparable within an allelic series).
For CCCGCACA, the binding signal is 9.66 upbm affinity estimate (log intensity, higher = more binding, comparable within an allelic series).
Regarding CCCCCATC, the binding signal is 9.53 upbm affinity estimate (log intensity, higher = more binding, comparable within an allelic series).
Regarding AGAGTGGA, the binding signal is 11 upbm affinity estimate (log intensity, higher = more binding, comparable within an allelic series).
To GGGGCCAC belongs 9.87 upbm affinity estimate (log intensity, higher = more binding, comparable within an allelic series).
To CTGACCCC belongs 9.6 upbm affinity estimate (log intensity, higher = more binding, comparable within an allelic series).
As for CGGTTAGC, the binding signal is 9.51 upbm affinity estimate (log intensity, higher = more binding, comparable within an allelic series).
Regarding AGAGTGGC, the binding signal is 10.9 upbm affinity estimate (log intensity, higher = more binding, comparable within an allelic series).
Regarding AGTAAGTA, the binding signal is 11.1 upbm affinity estimate (log intensity, higher = more binding, comparable within an allelic series).
Take ACCTCCCC: the binding signal is 9.56 upbm affinity estimate (log intensity, higher = more binding, comparable within an allelic series).
For the sequence TCACTCAA, the binding signal was 10.9 upbm affinity estimate (log intensity, higher = more binding, comparable within an allelic series).
Regarding CCCGCCGA, the binding signal is 9.28 upbm affinity estimate (log intensity, higher = more binding, comparable within an allelic series).

The record behind these values is PMC11006913.
